Shown are actives, neighbours in structure and some others; about 27% of the full set was active somewhere.
Cav3 T inh: blocks human Cav3.2 T-type calcium channel. Cav3.2-expressing cells, Fluo-4 calcium fluorescence FDSS; stronger effect = lower value. B-score at 10 µM. 100,000 compounds, 4% hits. AID 449739;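 active means single-dose well whose peak fluorescence ratio is a statistical outlier from its plate by either plate-standardised score or position-corrected B-score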
CYP2C19 act: cytochrome P450 2C19 (human) activation. P33261. recombinant CYP2C19, luciferin-H EGE luminescence; stronger effect = higher value; 0 = fully inhibited enzyme, 1 = untreated enzyme. activation factor at 5 µM. 96,000 tested, under 10 active;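 active means activation factor of at least 2 at 5 µM in the primary screen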;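 further: 0 = wells with 2.5 mM tranylcypromine and 1 = vehicle-only wells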
CYP2C9 act: increases human cytochrome P450 2C9 activity; recombinant CYP2C9, luciferin-H conversion, luminescence; stronger effect = higher value; factor 1 = untreated enzyme, 0 = blocked; activation factor at 5 µM; 96,000 compounds, 1.4% hits; AID 1024;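 active means activation factor of 2 or more for CYP2C9 at a 5 µM dose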;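 further: 0 = sulfaphenazole-blocked wells and 1 = vehicle-only wells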
CYP2C19 inh: blocks human cytochrome P450 2C19; P33261; CYP2C19 Supersomes, luciferin-H EGE luminescence, 30 min; inhibition, % at 5 µM; 96,000 compounds, 21% hits;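 active means CYP2C19 inhibition above a set limit at 5 µM in the primary screen, cut at about 50% in these data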;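 further: plate controls were negative control wells for no effect and 2.5 mM tranylcypromine positive control for full effect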
CYP2C9 inh: human CYP2C9 inhibition | P11712 | CYP2C9 Supersomes, luciferin-H conversion, luminescence | inhibition, % at 5 µM | 96,000 compounds, 20% hits;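 active means blocking of liver enzyme CYP2C9 beyond about 50% at 5 µM, limit read from the data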
The depositor's hits bear a star; x = no result shown.

SMILES	Cav3 T inh	CYP2C19 act	CYP2C9 act	CYP2C19 inh	CYP2C9 inh
Cc1csc(C(=O)O)c1-n1cccc1	-0.32	0.9	0.8	6	16
C/C(N)=C(/C#N)C(=O)CSc1nc(C2CCCCC2)n(-c2ccccc2)n1	-5.1*	0.8	0.2	23	77*
CCOC(=O)c1cnn(-c2ncnc3sc(C)c(C)c23)c1N	-0.29	0.9	0.9	7	5
Cc1ccccc1N1CCN(c2ncnc3c2cnn3Cc2ccc(Cl)cc2)CC1	-4.6*	0.6	0.2	41	76*
Cc1ccccc1NC(=O)c1c(O)c2cccc3c2n(c1=O)CCC3	x	1	0.9	1	6
COc1ccc(N2CCN(C(=O)c3ccc(S(=O)(=O)N4CCOCC4)cc3)CC2)cc1	0.88	1	1	0	1
CCOC(=O)C1C(=O)OC(C)(C)C1C(C)C(=O)c1ccccc1 (centres undefined)	1.2	0.3	0.7	73*	28
Cc1ccsc1/C=C1/SC(=O)N(CC(=O)N2CCOCC2)C1=O	-0.61	0.9	1	8	-4
O=C1CN(C(=O)COC(=O)c2cccc(S(=O)(=O)NCc3ccccc3)c2)c2ccccc2N1	-6*	0.6	0.3	44	68*
CC(OC(=O)C1CCN(S(=O)(=O)c2ccc(Cl)cc2)CC1)C(=O)N1CCc2ccccc21 (centres undefined)	-4.7*	0.3	1.8	66*	-85
CO/N=C\C(=N\Nc1ccc(OC)cc1)C(=O)c1ccccc1	2.1	0.7	0.6	30	44
CC1Cc2ccccc2N1C(=O)CCn1c(=O)oc2ccccc21 (centres undefined)	0.51	0.1	0.2	94*	77*
COC(=O)c1ccccc1NC(=O)C1CCN(C(=O)c2cc(OC)cc(OC)c2)CC1	-0.97	0.9	0.7	15	33
Cc1cc(C)c2c3c(cn2n1)c(=O)n(C)c(=O)n3C	0.016	x	x	x	x
C=CCn1c(CNc2ccc(C)cc2)nnc1SCC(=O)N/N=C/c1ccc(O)cc1	-0.4	0.9	1	14	-2
CCOC(=O)c1c(NC(C)=O)sc2c(OC(C)=O)cccc12	0.13	1.1	1.1	-14	-14
O=C(c1ccccc1Cl)N(C(=O)c1ccccc1Cl)c1nccc(-c2cccs2)n1	-1.4	0.6	0.2	35	77*
O=c1cc(-c2ccccc2)n(S(=O)(=O)c2ccccc2)o1	-1.2	0.5	1.1	52*	-7
O=C(CN(C(=O)C1CSC(=O)C1)c1ccccc1F)NCc1ccc2c(c1)OCO2 (centres undefined)	-3.8*	0.1	0.6	87*	44
CCOC(=O)C(C#N)C(Cc1ccccc1)c1ccco1 (centres undefined)	-1.7	0.1	0.3	92*	70*
Cc1ccc(S(=O)(=O)N(CC(=O)N2CCC(C)CC2)Cc2ccccc2F)cc1	-2.5	0.2	0.2	84*	79*
COc1ccc([N+](=O)[O-])cc1NC(=S)NC(NC(=O)C(c1ccccc1)c1ccccc1)C(Cl)(Cl)Cl (centres undefined)	0.04	0.8	0.3	16	69*
Cc1nc(SCC(=O)c2ccccc2)n[nH]1	0.18	0.6	0.5	38	52*
N#CC(=C1CCCC1)c1nc(-c2ccccc2O)cs1	-0.51	0.3	0.6	72*	37
CN=C1SC(CC(=O)Nc2ccccc2F)C(=O)N1C (centres undefined)	1.2	1	1.3	-5	-28
SMILES	Cav3 T inh	CYP2C19 act	CYP2C9 act	CYP2C19 inh	CYP2C9 inh
COC(=O)c1sc2ccccc2c1-n1cccc1C(=O)C(=O)Nc1ccc(Cl)cc1	-2.2	0.8	0	23	99*
CCOC(=O)COc1c(OC)cc(Cl)cc1C1Nc2ccccc2C(=O)N1c1ccc(F)cc1 (centres undefined)	-2.9	0.3	0.1	67*	90*
O=C(NC1CCCCC1)C1CCCN(c2nnnn2-c2ccccc2)C1 (centres undefined)	0.67	0.5	0.6	55*	38
Clc1cccc(CON/C=N/c2ncnc3sccc23)c1	-2.3	0.2	0.5	80*	50*
COc1ccc(NC(=O)CN2CCN(CC(=O)Nc3ccccc3Cl)CC2)cc1Cl	-1.7	0.1	0.4	91*	57*
Cc1cc(SCC(=O)N2CCC(c3noc4ccc(F)cc34)CC2)nc2ccccc12	-5*	0.6	0.7	44	34
CC(C)CCCC(C)NS(=O)(=O)Cc1ccccc1 (centres undefined)	-3.6	0.5	0.1	55*	92*
O=C(CCCn1c(=S)[nH]c2cc3c(cc2c1=O)OCO3)N1CCN(c2ccccn2)CC1	1.4	1	0.5	2	46

Screens as filed in PubChem.
